Measurements as given in PubChem BioAssay (Tox21).
Inconclusive results are not listed. The source made the active and inactive calls. Unless noted, the call rests on the fitted dose curve.

Legend:
[1] = qHTS assay to identify small molecule antagonists of the sonic hedgehog signaling (Shh) pathway (AID 1259369); further: nearly all actives have a fitted effect of over 45% in size; further: potency means the concentration at half of the fitted maximal effect
Summary of the method: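 Read-out is luminescence from a firefly luciferase gene controlled by the Gli1 response element, in 3T3Gli1-Luc cells pre-incubated 4hr then exposed to compounds and conditioned medium for 24hr.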

[2] = target: Estrogen receptor beta (Homo sapiens) (UniProt Q92731); assay: qHTS assay to identify small molecule agonists of the estrogen receptor beta (ER-beta) signaling pathway (AID 1259377; active means well fitted activation curve with a large enough effect in the signal ratio in the repeat runs, not every such curve was filed as active; the % refers to the signal ratio)
Sequence of Estrogen receptor beta (Homo sapiens) (Q92731 whole entry, looked up): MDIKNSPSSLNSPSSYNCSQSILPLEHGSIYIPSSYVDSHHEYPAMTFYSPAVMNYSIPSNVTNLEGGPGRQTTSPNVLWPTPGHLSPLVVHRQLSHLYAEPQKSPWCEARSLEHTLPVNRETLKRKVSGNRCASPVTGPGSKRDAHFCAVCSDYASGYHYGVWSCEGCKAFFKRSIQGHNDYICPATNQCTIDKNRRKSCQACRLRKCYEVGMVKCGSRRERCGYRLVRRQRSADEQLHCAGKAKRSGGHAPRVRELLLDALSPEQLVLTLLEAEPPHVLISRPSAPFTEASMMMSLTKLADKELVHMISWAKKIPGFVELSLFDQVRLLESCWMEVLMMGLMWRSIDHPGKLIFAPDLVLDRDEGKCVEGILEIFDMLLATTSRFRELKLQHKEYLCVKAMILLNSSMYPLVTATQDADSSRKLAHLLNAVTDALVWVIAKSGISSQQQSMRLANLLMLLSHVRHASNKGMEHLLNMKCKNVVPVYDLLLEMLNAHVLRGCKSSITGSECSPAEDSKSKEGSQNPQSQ
Summary of the method: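 Ratiometric beta-lactamase FRET read-out came after 2 h substrate loading at room temperature. It followed 16 h compound treatment at 37C of GripTite HEK293T cells carrying a UAS-bla reporter, plated in 2% charcoal-stripped FBS medium.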

[3] = target: Estrogen receptor beta (Homo sapiens) (UniProt Q92731); assay: qHTS assay to identify small molecule antagonists of the estrogen receptor beta (ER-beta) signaling pathway (AID 1259378; active means well fitted inhibition curve with a large enough effect in the signal ratio in the repeat runs, not every such curve was filed as active; the % refers to the signal ratio)
Summary of the method: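 ER-beta-UAS-bla HEK293T (GripTite) cells in 2% charcoal-stripped FBS medium were preincubated 6 hr at 37C, dosed with compound, then stimulated with 1 nM E2 (final) for 16 hr; beta-lactamase reporter read by B/G FRET fluorescence after 2 hr substrate loading.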

[4] = qHTS assay to identify small molecule agonists of the androgen receptor (AR) signaling pathway in the presence of an antagonist - cell viability counter screen (AID 1259379; active means well fitted curve in the direction sought with a large enough effect in the repeat runs; an effect the other way counts as inactive or inconclusive;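 further: MDA-kb2 human breast cancer cells carrying an MMTV luciferase reporter; series mostly up to about 92 µM; nearly all actives have a fitted effect of over 25% in size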)
Summary of the method: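 Each compound was tested at 15 concentrations on MDA-kb2 cells in the presence of 3.0uM nilutamide. Viability was measured by CellTiter-Fluor fluorescence after a 16 hr incubation at 37C in a CO2-free atmosphere.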

[5] = qHTS assay to identify small molecule agonists of the estrogen receptor beta (ER-beta) signaling pathway - cell viability counter screen (AID 1259380; active means well fitted curve in the direction sought with a large enough effect in the repeat runs; an effect the other way counts as inactive or inconclusive; further: nearly all actives have a fitted effect of over 30% in size)
Summary of the method: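 Compounds dissolved in DMSO were pin-transferred onto ER-beta-UAS-bla HEK293T cells that had settled 6 hr, and exposure ran 16 hr at 37C. Following the reporter read, CellTiter-Glo luminescence after 30 min at room temperature indicated cytotoxicity.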

[6] = qHTS assay to identify small molecule antagonists of the estrogen receptor beta (ER-beta) signaling pathway - cell viability counter screen (AID 1259382; active means well fitted curve in the direction sought with a large enough effect in the repeat runs; an effect the other way counts as inactive or inconclusive; further: series mostly up to about 92 µM; nearly all actives have a fitted effect of over 55% in size)
Summary of the method: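 CellTiter-Glo ATP luminescence measured after the LiveBLAzer read in the same wells; ER-beta-UAS-bla HEK293T cells, 16 hr compound treatment with 1nM 17-beta-estradiol agonist at 37C, 5% CO2.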

[7] = target: Estrogen receptor (Homo sapiens) (UniProt P03372); assay: qHTS assay to identify small molecule agonists of the estrogen receptor alpha (ER-alpha) signaling pathway in the presence of an antagonist (AID 1259383); further: top concentration of the series differs between compounds; nearly all actives have a fitted effect of over 15% in size
Sequence of Estrogen receptor (Homo sapiens) (P03372 whole entry, looked up): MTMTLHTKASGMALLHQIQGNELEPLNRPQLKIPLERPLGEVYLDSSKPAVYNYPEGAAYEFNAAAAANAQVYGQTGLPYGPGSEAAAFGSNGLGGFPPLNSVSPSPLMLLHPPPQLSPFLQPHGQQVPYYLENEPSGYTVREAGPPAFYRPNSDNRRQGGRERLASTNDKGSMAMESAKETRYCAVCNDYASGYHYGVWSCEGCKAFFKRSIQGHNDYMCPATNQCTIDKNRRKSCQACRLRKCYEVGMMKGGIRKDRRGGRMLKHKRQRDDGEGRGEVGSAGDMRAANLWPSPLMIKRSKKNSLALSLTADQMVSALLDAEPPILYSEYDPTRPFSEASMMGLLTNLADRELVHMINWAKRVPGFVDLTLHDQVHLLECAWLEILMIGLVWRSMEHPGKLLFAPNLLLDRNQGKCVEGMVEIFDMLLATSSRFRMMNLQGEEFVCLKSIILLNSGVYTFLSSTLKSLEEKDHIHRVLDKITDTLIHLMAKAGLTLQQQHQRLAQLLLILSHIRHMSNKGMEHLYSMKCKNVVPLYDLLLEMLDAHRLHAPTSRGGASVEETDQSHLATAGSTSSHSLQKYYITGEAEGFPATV
Summary of the method: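 Luminescent ERE-luciferase reporter, VM7Luc4E2 cells (endogenous ER-alpha); 10.0nM ICI-182,780 final; 15-point compound titration; 22hr at 37C; ONE-Glo, 30min RT.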

[8] = qHTS assay to identify small molecule agonists or antagonists of the thyroid stimulating hormone receptor (TSHR) signaling pathway - wild type cell line counter screen (AID 1259384)
Summary of the method: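 Wild-type HEK293 cells were plated 18 h at 37 C/5% CO2, pin-dosed with compound plus Ro20-1724 medium, held 30 min at room temperature, then given cAMP-d2 and anti-cAMP-cryptate; fluorescence was read after 1 h. Fifteen concentrations, triplicate.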

[9] = target: Thyrotropin receptor (Homo sapiens) (UniProt P16473); assay: qHTS assay to identify small molecule antagonists of the thyroid stimulating hormone receptor (TSHR) signaling pathway (AID 1259385); further: nearly all actives have a fitted effect of over 20% in size
Sequence of Thyrotropin receptor (Homo sapiens) (P16473 whole entry, looked up): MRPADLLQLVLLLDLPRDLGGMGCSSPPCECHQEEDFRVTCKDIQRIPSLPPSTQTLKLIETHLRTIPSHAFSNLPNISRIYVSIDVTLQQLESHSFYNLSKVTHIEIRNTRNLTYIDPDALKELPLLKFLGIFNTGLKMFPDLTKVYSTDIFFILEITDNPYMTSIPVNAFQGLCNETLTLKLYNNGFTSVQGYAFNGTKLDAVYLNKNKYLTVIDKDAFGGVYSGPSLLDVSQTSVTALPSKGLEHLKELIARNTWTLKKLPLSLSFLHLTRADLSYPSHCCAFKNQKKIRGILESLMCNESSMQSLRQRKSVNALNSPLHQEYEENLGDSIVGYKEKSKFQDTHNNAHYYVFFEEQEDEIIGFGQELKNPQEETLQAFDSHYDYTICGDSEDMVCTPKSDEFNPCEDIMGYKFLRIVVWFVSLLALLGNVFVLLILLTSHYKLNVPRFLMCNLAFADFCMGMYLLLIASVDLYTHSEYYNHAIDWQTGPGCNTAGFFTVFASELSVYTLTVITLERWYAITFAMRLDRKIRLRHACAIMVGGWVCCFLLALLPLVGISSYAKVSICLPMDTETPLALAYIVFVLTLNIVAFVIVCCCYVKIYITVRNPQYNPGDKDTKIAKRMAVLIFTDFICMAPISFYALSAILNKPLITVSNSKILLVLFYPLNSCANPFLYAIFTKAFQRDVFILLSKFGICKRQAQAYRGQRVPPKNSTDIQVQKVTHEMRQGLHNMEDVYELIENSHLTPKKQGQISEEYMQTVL
Summary of the method: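 TSHR-HEK293 cells were plated and held 18 h at 37C/5% CO2, then given compound plus Ro20-1724 and stimulated with TSH at 1.5 ng/mL final. After 30 min at room temperature, cAMP was detected with cAMP-d2/anti-cAMP-cryptate (1 h) by fluorescence.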

[10] = qHTS assay to identify small molecule agonists of the estrogen receptor alpha (ER-alpha) signaling pathway in the presence of an antagonist - cell viability counter screen (AID 1259386; active means well fitted curve in the direction sought with a large enough effect in the repeat runs; an effect the other way counts as inactive or inconclusive;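 further: series mostly up to about 92 µM; cells exposed to compounds for 22 h at 37 °C before the viability read; nearly all actives have a fitted effect of over 30% in size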)
Summary of the method: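 Using estrogen-depleted VM7Luc4E2 cells, the 15-concentration compound series was applied together with 10.0nM ICI-182,780 and incubated 22hr at 37C/5% CO2. Cell viability was then scored by CellTiter-Fluor.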

[11] = target: Progesterone receptor (Homo sapiens) (UniProt P06401); assay: qHTS assay to identify small molecule agonists of the progesterone receptor (PR) signaling pathway (AID 1346784); further: nearly all actives have a fitted effect of over 30% in size
Sequence of Progesterone receptor (Homo sapiens) (P06401 whole entry, looked up): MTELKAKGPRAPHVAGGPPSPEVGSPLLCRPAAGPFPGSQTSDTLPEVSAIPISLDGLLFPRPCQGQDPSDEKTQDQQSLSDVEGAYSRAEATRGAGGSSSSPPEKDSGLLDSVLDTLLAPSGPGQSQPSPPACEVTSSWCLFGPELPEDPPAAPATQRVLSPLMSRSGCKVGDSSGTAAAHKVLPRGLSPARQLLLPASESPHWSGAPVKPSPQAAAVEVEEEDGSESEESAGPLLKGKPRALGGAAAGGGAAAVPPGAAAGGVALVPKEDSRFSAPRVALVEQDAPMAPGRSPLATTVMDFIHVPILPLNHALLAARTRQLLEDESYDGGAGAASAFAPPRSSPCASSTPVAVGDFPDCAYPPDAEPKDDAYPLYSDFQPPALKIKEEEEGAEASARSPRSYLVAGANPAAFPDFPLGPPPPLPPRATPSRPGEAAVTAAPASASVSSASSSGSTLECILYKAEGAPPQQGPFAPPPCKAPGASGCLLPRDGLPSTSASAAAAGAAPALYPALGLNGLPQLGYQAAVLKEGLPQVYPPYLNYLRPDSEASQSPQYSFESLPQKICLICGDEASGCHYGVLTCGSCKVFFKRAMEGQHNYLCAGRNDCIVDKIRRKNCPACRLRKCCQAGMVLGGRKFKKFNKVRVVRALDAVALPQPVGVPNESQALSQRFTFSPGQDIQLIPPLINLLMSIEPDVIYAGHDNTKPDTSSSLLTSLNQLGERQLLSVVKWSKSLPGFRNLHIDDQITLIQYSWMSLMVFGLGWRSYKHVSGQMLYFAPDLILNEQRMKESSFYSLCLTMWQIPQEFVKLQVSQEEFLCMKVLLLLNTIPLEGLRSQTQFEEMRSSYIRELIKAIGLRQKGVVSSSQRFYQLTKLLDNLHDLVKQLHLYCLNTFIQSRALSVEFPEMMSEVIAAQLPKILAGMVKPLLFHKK
Summary of the method: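 Agonist qHTS: compounds pinned onto 3,000 PR-UAS-bla HEK 293T cells per well in charcoal-stripped serum medium, 16hr at 37C, then beta-lactamase activity measured by LiveBLAzer FRET fluorescence after 2 hours at room temperature.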

[12] = qHTS assay to identify small molecule antagonists of the progesterone receptor (PR) signaling pathway - cell viability counter screen (AID 1346798; active means well fitted curve in the direction sought with a large enough effect in the repeat runs; an effect the other way counts as inactive or inconclusive; further: series mostly up to about 92 µM; nearly all actives have a fitted effect of over 50% in size)
Summary of the method: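 Cytotoxicity read as CellTiter-Glo luminescence (30 min, room temperature) in the same wells as the beta-lactamase readout. HEK293T PR-UAS-bla cells in charcoal-stripped 2% FBS received compound and R5020, then 16 h at 37C, 5% CO2.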

[13] = qHTS assay to identify small molecule agonists of the progesterone receptor (PR) signaling pathway - cell viability counter screen (AID 1346799); further: nearly all actives have a fitted effect of over 45% in size
Summary of the method: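 Cytotoxicity measured by CellTiter-Glo luminescence (30 min, RT) in the same wells as the PR beta-lactamase agonist read. Those HEK293T cells had 16 h compound treatment at 37 C in 2% charcoal-stripped FBS medium.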

[14] = qHTS assay to identify small molecule antagonists of the TGF-beta/Smad signaling pathway - cell viability counter screen (AID 1346824; active means well fitted curve in the direction sought with a large enough effect in the repeat runs; an effect the other way counts as inactive or inconclusive; further: nearly all actives have a fitted effect of over 50% in size)
Summary of the method: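 SBE-bla HEK 293T cells were plated overnight at 37 C, then given compounds in DMSO plus TGF-beta1 (added as 0.25 ng/mL solution) for 5 hr. After the bla read, CellTiter-Glo was added to the same wells and luminescence read after 30 min at room temperature.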

[15] = qHTS assay to identify small molecule agonists of the TGF-beta/Smad signaling pathway - cell viability counter screen (AID 1346829; active means well fitted curve in the direction sought with a large enough effect in the repeat runs; an effect the other way counts as inactive or inconclusive; further: top concentration of the series differs between compounds; nearly all actives have a fitted effect of over 45% in size)
Summary of the method: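 Here the cytotoxicity of library compounds is measured in SBE-bla HEK 293T cells treated for 5 hr, using CellTiter-Glo added to wells already read for the beta-lactamase reporter.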

[16] = qHTS assay to identify small molecule agonists of the TGF-beta/Smad signaling pathway (AID 1346859; active means well fitted activation curve with a large enough effect in the signal ratio in the repeat runs, not every such curve was filed as active; the % refers to the signal ratio; further: series mostly up to about 77 µM)
Summary of the method: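 Fluorescence (ex 405 nm; em 460 and 530 nm) was read 2 h after LiveBLAzer FRET substrate at RT. The preceding compound treatment of overnight-plated SBE-bla HEK293T cells lasted 5 h at 37 C.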

[17] = target: Thyrotropin-releasing hormone receptor (Homo sapiens) (UniProt P34981); assay: qHTS assay to identify small molecule antagonists of the thyrotropin-releasing hormone receptor (TRHR) signaling pathway (AID 1346877; active means well fitted inhibition curve with a large enough effect in the repeat runs, not every such curve was filed as active; further: series mostly up to about 51 µM)
Sequence of Thyrotropin-releasing hormone receptor (Homo sapiens) (P34981 whole entry, looked up): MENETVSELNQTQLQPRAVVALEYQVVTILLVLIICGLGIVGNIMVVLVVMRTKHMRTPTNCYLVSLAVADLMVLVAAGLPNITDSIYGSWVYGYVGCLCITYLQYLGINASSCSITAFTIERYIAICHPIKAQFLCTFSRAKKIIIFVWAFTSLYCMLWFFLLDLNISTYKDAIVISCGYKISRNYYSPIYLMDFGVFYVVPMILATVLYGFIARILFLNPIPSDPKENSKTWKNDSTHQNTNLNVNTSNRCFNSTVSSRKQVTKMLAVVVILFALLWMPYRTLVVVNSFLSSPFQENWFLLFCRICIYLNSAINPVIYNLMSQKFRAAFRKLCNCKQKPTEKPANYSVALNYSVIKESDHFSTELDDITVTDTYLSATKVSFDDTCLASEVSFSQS
Summary of the method: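 Calcium signal in dye-loaded TRHR/HEK293 cells; compounds added 5 min before TRH (1 nM final); fluorescence monitored 3 min at 1 s steps.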

[18] = target: Thyrotropin-releasing hormone receptor (Homo sapiens) (UniProt P34981); assay: qHTS assay to identify small molecule agonists of the thyrotropin-releasing hormone receptor (TRHR) signaling pathway (AID 1346891); further: series mostly up to about 58 µM
Summary of the method: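 Agonist-mode intracellular calcium readout: kinetic fluorescence over 3 min at 1 s intervals after compound addition to TRHR-HEK293 cells (18 h seeded, 2 h dye-loaded at 37 C). Fifteen concentrations, triplicates.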

[19] = target: Progesterone receptor (Homo sapiens) (UniProt P06401); assay: qHTS assay to identify small molecule antagonists of the progesterone receptor (PR) signaling pathway (AID 1346795; active means well fitted inhibition curve with a large enough effect in the signal ratio in the repeat runs, not every such curve was filed as active; the % refers to the signal ratio)
Summary of the method: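 Antagonist mode with agonist R5020 at 1 nM final and 16 hr incubation at 37C. Reporter was beta-lactamase driven by UAS in HEK293T (PR-UAS-bla), 2% charcoal-stripped serum; signal from LiveBLAzer FRET substrate, 2 hr at room temperature.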

[20] = target: Androgen receptor (Homo sapiens) (UniProt P10275); assay: qHTS assay to identify small molecule agonists of the androgen receptor (AR) signaling pathway in the presence of an antagonist (AID 1259381); further: nearly all actives have a fitted effect of over 15% in size
Sequence of Androgen receptor (Homo sapiens) (P10275 whole entry, looked up): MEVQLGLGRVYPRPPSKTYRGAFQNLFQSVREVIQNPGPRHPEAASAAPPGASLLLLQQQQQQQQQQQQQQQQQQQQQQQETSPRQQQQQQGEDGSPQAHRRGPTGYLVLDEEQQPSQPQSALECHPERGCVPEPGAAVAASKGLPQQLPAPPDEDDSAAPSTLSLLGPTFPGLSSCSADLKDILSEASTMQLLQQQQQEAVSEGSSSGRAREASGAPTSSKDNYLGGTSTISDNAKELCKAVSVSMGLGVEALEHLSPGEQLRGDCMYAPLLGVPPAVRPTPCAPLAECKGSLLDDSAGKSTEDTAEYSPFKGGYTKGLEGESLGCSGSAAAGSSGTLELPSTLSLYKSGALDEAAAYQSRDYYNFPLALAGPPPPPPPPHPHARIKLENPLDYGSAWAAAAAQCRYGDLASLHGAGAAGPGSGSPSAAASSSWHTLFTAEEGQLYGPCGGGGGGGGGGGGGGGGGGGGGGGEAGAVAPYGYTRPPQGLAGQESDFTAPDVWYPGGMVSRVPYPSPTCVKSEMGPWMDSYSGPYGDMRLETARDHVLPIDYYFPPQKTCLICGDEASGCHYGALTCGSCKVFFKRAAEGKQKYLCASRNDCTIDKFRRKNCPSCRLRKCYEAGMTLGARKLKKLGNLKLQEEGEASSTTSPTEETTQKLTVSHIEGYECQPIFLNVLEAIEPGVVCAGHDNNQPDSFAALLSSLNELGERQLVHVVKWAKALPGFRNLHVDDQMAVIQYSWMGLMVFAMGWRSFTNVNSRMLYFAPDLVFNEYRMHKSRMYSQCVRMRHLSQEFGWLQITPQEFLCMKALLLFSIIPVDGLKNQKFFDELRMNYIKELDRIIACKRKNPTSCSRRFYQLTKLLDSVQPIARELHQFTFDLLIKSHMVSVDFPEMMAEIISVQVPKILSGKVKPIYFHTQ
Summary of the method: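 Plated MDA-kb2 cells (3,000/well) were pre-incubated 5hr, given nilutamide (3.0uM final) or buffer, then dosed with compounds in DMSO at 15 concentrations. Luciferase activity was quantified by luminescence after 16hr at 37C.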

Measured: Potency

O=[N+]([O-])c1ccccc1CCl
not listed: [19] | [20]
inactive: all other assays above

COc1cc(CC(C)N)cc2c1OCO2 (centres undefined)
not listed: [10] | [20]
inactive: all other assays above

ClCc1cccc(Cl)c1
not listed: [8]
inactive: all other assays above

Cc1ccc2ccccc2c1
inactive: all assays above

C=CC(=O)OCC(C)C
not listed: [6] | [18] | [20]
inactive: all other assays above

CCOc1ccc(C(C)(C)COCc2cccc(Oc3ccccc3)c2)cc1
not listed: [5] | [12] | [13] | [17] | [18] | [20]
inactive: all other assays above

O=[N+]([O-])C(Br)(CO)CO
active: [1] 34.4 µM
not listed: [5] | [12]
inactive: all other assays above
